From PubChem BioAssay
Compounds with a hit are over-represented: about 12% of the library has one in this group of screens.
INS promoter inh – TRM-6 insulin promoter activity inhibition | 130,000 compounds, 0.9% hits | TRM-6 cells (human fetal islet line), insulin promoter-eGFP reporter, imaging; reporter expression induced with tamoxifen | inhibition, % at 2 µM | AID 1273;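 active = inhibition above the mean plus 3 SD, with well images judged a real hit on visual review, cut at about 60% in these data, passing the limit was not always enough; inconclusive = inhibition over the cutoff but images rejected on review; inactive = inhibition not above the cutoff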
KCC2 mod – KCC2 (human) Cl- transport modulation; B-score of Tl+ flux slope (higher = more flux/activation; lower = inhibition) at 10 µM; KCC2 cells, thallium flux FluoZin-2 fluorescence; 190,000 compounds, 2.2% hits; Q9H2X9; AID 1456;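 active = thallium flux slope and its plate-corrected score both differing from the plate sample mean at a set confidence after two filtering rounds, in either direction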;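 note: slope of fluorescence scaled to starting intensity during 10 to 20 s after thallium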
Target sequence (Q9H2X9 whole entry, looked up): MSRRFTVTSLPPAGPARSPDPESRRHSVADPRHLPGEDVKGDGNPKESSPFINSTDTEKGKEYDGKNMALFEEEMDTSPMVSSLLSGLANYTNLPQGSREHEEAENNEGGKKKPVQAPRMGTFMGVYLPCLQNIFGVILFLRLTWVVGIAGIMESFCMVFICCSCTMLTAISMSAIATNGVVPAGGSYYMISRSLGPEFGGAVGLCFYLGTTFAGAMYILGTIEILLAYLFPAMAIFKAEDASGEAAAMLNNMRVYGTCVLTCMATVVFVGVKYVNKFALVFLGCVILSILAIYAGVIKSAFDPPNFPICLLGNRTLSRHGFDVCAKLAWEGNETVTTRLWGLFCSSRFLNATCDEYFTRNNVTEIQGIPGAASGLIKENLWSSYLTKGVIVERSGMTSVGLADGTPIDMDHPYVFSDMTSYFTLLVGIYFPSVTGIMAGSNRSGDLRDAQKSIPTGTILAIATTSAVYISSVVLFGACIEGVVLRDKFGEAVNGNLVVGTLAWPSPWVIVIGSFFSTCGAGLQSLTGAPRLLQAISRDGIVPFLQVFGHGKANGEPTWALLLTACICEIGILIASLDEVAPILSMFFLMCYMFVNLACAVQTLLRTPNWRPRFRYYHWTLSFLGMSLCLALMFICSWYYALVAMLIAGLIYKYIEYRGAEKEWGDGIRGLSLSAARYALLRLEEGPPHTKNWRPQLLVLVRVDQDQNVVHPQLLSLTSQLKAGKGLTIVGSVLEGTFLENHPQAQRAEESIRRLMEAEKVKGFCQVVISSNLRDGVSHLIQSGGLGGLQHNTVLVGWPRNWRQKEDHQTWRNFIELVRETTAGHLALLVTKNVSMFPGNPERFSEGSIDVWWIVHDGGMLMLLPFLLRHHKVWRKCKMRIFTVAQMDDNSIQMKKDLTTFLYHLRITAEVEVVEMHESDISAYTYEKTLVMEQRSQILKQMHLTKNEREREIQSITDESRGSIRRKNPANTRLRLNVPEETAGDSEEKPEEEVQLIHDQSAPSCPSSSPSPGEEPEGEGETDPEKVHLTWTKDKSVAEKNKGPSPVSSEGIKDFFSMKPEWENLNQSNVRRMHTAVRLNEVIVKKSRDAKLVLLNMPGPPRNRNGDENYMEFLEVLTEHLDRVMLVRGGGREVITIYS
Lmaj promast – reduces viability of Leishmania major promastigotes. resazurin fluorescence viability. inhibition, % at 10 µM. 200,000 compounds, 9% hits; in the data active = inhibition above about 50%;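 note: promastigotes grown with compound for 44 hours at 28 °C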
Ins promoter up – MIN6 insulin promoter up-regulation | MIN6 insulin promoter-GFP reporter, high-content imaging; active compounds read high | z-score at 5 µM | 190,000 compounds, 0.3% hits;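 active = z-score above 3 at 5 µM with at least 500 cells counted in the well; inconclusive = wells under 500 cells, flagged as cytotoxic or low count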
ROMK primary – modulates human ROMK potassium channel activity. 130,000 compounds, 2% hits. AID 1918. Tet-inducible ROMK, thallium flux fluorescence; actives lie on both sides. B-score at 10 µM. P48048;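 active = signal ratio slope over the read window, or its plate-corrected B-score, at least 3 SD from the plate mean, either direction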;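 note: B-score of the F/F0 ratio slope over 7 to 12 s after thallium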
WT yeast gro inh – growth inhibition of WT yeast, mitochondrial fusion screen; 190,000 compounds, 2.1% hits; mitochondrial fusion phenotypic screen, WT strain; inhibition, % at 10 µM; AID 1362; in the data active = inhibition above about 58%; tested in S. cerevisiae
Numbers without * were called inactive; u = inconclusive; x = no result shown.

SMILES	INS promoter inh	KCC2 mod	Lmaj promast	Ins promoter up	ROMK primary	WT yeast gro inh
CCN(CC)S(=O)(=O)c1ccc(NC(=O)C2CCCN(C(=O)c3ccc(Cl)cc3)C2)cc1 (stereo not given)	-37	-1	97*	0.03	x	-9
O=C(c1ccc(Cl)cc1)c1ccccc1C(=O)N1CCOCC1	0	0.81	-1	0.46	x	14
CC(O)CNCCCOc1cccc(C(F)(F)F)c1 (stereo not given)	-471	0.59	67*	-0.03	-1.6	6
COc1ccccc1CNn1c(-c2cccc(C)c2)nc2ccccc2c1=O	-37	x	9	x	-1.3	25
Cc1cc(C)cc(NC(=S)Nc2cccc3cnccc23)c1	x	1.2	28	0.18	-0.22	65*
CCCCC(CC)Cn1c2nc3ccccc3nc2c2c(=N)oc(C)nc21 (stereo not given)	44	-0.56	26	0.15	1	-12
COc1ccc(-c2cn3cccnc3n2)cc1F	57	-0.085	80*	0.1	x	14
CC(=O)c1ccc(NS(=O)(=O)c2ccc(CC(C)C)cc2)cc1	0	0.92	-5	x	x	-2
C/C(=N\NC(=O)Cc1c[nH]c2ccccc12)c1ccc2ccccc2c1	x	0.25	55*	-0.79	0.21	6
COC(=O)Nc1nnc(Cc2ccccc2)s1	-18	-0.18	-5	-0.12	x	3
CCCCNC(=O)Nc1ccc(C2SCCS2)cc1	x	-0.25	x	x	x	x
CCCCC(NC(=O)c1ccc(Cl)cc1)C(=O)O (stereo not given)	x	0.4	86*	0.5	x	-4
COc1ccc(/C=C/C(=O)NC(=S)NNC(=O)c2cnccn2)cc1	x	0.85	x	x	2.2	x
COc1ccc2nc(SCC(=O)NC3CCCc4ccccc43)[nH]c2c1 (stereo not given)	-17	0.1	75*	-0.38	-0.76	-6
O=C(CN(C(=O)c1ccccc1Cl)C1CCCCC1)Nc1ccc(Cl)c([N+](=O)[O-])c1	4	-1.4	80*	x	x	16
COC(=O)C(=C/C=C/c1ccco1)C(=O)OC	x	-0.43	x	-0.08	x	x
CSc1ccc(CN2CCN(CCC(C)C)C(CCO)C2)cc1 (stereo not given)	x	-0.0047	78*	-0.72	0.34	6
C/C(=C\C(=O)C(F)(F)F)Nc1cc(C)cc(C)c1	3	x	-2	0.2	x	-14
COC(=O)c1ccc(Cn2nnc3ccccc32)cc1	x	-1	x	-0.51	-0.96	x
Cc1cc(Cl)n2nc(C)c(-c3ccc(Cl)cc3)c2n1	x	-0.8	27	-5.3	-2.1	1
O=C(CSc1ncn[nH]1)Nc1ccccc1Sc1ccccc1	-32	0.0025	70*	-0.41	x	5
O=C(Cn1c(C(=O)NCCCN2CCOCC2)cc2sccc21)c1ccccc1	-58	0.3	81*	1.3	-1	6
Cc1onc(-c2c(F)cccc2Cl)c1C(=O)Nc1cccc(Cn2cccn2)c1	0	-0.9	63*	-0.36	x	-3
CCCCOP(=O)(OCCCC)C1(NS(=O)(=O)c2ccccc2)C=CC(=O)c2ccccc21 (stereo not given)	-7	-1	100*	-0.16	x	-2
COc1ccc(C(=O)N2CCN=C2c2ccccc2)cc1OC	x	0.62	-2	-0.18	-0.0019	-2
SMILES	INS promoter inh	KCC2 mod	Lmaj promast	Ins promoter up	ROMK primary	WT yeast gro inh
COc1ccc(N2CCN(C(=O)c3ccc(CS(=O)(=O)c4ccc(OC)cc4)o3)CC2)cc1	x	-0.27	81*	0.71	x	-2
Fc1ccc(COc2ccccc2C(=S)N2CCCC2)cc1	-46	-0.35	7	0.13	1.7	27
c1ccc(Nc2nc(-c3ccncc3)cs2)cc1	24	-0.98	7	x	x	11
Cc1c(N=Nc2c(-c3ccc([N+](=O)[O-])cc3)[nH]n(C(N)=S)c2=O)cccc1[N+](=O)[O-]	11	-0.95	65*	-0.56	-1.7	23
Cc1cccc(N2CCN(c3ccc(N4C(=O)CCCC4=O)cc3[N+](=O)[O-])CC2C)c1 (stereo not given)	24	-1.4	50*	-0.05	0.42	12
CCOc1ccc(CN2CCN(C3CCSCC3)CC2CCO)cc1 (stereo not given)	x	1.2	73*	-0.37	0.33	2
N/C(=N\OC(=O)c1ccc(=O)n(Cc2ccc(Cl)cc2)c1)c1ccccn1	57	-1	19	0.57	1.2	14
